MITF inh: blocks MITF activity; TRPM1 promoter luciferase, luminescence, 24 h; inhibition, % (no concentration beside the values); actives 0.28% (n = 37,000); AID 2240; in the data active = inhibition above about 85%; inconclusive = no clear call, values can overlap the other calls; inactive = below about 68%;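 note: human melanocyte line stably carrying TRPM1 promoter luciferase reporter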
PD-1 reverse act: activators reversing PD-1 mediated T-cell inhibition. primary human CD4 T cells, PD-L1 beads, CellTiter-Glo 96 h. activation, % (no concentration beside the values). 29,000 tested, under 10 active. AID 2316; call rule not given here;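 note: 0% = median vehicle wells and 100% = positive control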
NOMO-1 viab: STK33 inhibitor candidate reducing NOMO-1 cell viability. NOMO-1 AML viability, CellTiter-Glo luminescence, 72 h. inhibition, % (test concentration not listed). actives 7.5% (n = 37,000); in the data active = inhibition above about 80%; inconclusive = no clear call, values can overlap the other calls
Hedgehog inh: blocks Sonic Hedgehog signaling; Shh-LIGHT2 Gli-luciferase reporter, 30 h; inhibition, % (no concentration beside the values); actives 2.1% (n = 22,000);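 active = mean inhibition across valid replicates above about 65%, limit read from the data; inconclusive = mean under the limit, yet half or more replicates past it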;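 note: pathway switched on by Shh-conditioned medium diluted 1 in 25 in low serum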
The depositor's hits bear a star; ? = inconclusive; · = no result shown. This is a sample that favours compounds with a hit; in the whole collection about 7.9% have one here.

SMILES | MITF inh | PD-1 reverse act | NOMO-1 viab | Hedgehog inh
O=C(CS(=O)c1ccccc1[N+](=O)[O-])Oc1ccc(Cl)cc1Cl (stereo unspecified) | 22 | -4 | 69 | ·
COC(=O)C(Cc1c[nH]c2ccccc12)NC(=O)C(NC(=O)C(C)NC(=O)/C=C/C(=O)O)C(C)c1c[nH]c2ccccc12 (stereo unspecified) | -5 | -1 | 7 | 15
C[C@@H]1CN([C@@H](C)CO)C(=O)c2cc(NC(=O)Nc3ccc(C(F)(F)F)cc3)ccc2O[C@@H]1CN(C)C(=O)NC1CCCCC1 | 48 | -4 | 107* | 25
C[C@@H]1CN([C@@H](C)CO)C(=O)c2cc(NC(=O)Nc3ccc(C(F)(F)F)cc3)ccc2O[C@H]1CN(C)Cc1ccc2c(c1)OCO2 | -3 | -3 | 59 | ·
Cc1ccc(NC(=O)CN(c2ccc(Cl)c(C(F)(F)F)c2)S(C)(=O)=O)cc1 | -7 | -7 | 91* | ·
C[C@@H]1CN([C@H](C)CO)C(=O)c2cc(NS(=O)(=O)c3ccc(F)cc3)ccc2O[C@@H]1CN(C)Cc1ccc(C(=O)Nc2ccccc2N)cc1 | 16 | -1 | 108* | ·
COc1ccc(OC)c(-n2c(=S)[nH]c3cc(C(=O)N4CCC(C(N)=O)CC4)ccc3c2=O)c1 | 6 | 4 | 6 | -23
Cc1sc2nc3c4ccccc4c(NCCO)nn3c(=O)c2c1C | 12 | 0 | -11 | ·
CC(C)c1ccc(NCC(O)COc2ccc(Cl)c(Cl)c2)cc1 (stereo unspecified) | 1 | -3 | 117* | -46
C[C@H](CO)N1C[C@H](C)[C@@H](CN(C)S(=O)(=O)c2ccc(Cl)cc2)Oc2c(NC(=O)c3nc4ccccc4s3)cccc2C1=O | 25 | -6 | 117* | 5
Cc1ccc(S(=O)(=O)N(C)C[C@@H]2Oc3c(NC(=O)Nc4ccc5c(c4)OCO5)cccc3C(=O)N([C@H](C)CO)C[C@@H]2C)cc1 | -11 | · | 12 | 115*
C[C@@H]1CCCCO[C@@H](CN(C)C(=O)C2CCCCC2)[C@@H](C)CN([C@H](C)CO)C(=O)c2cc(NS(=O)(=O)c3ccccc3)ccc2O1 | 54 | · | 101* | ·
C=C(C)[C@@]12O[C@@H]1[C@@]1(C)C(=CC2=O)CC[C@@H](O)[C@@H]1C | 48 | 0 | 114* | 50
C[C@@H]1CN([C@@H](C)CO)C(=O)c2cccc(NC(=O)Nc3ccccc3)c2O[C@H]1CN(C)Cc1ccc2c(c1)OCO2 | 42 | -4 | 89* | -36
CCOC(=O)c1sc(SC)c2c1CC(c1ccc(OC)cc1)CC2=O (stereo unspecified) | 6 | 0 | -11 | 19
C[C@H](CO)N1C[C@H](C)[C@H](CN(C)S(=O)(=O)c2cccs2)Oc2ccc(NC(=O)Nc3ccc(F)cc3)cc2C1=O | -69 | -1 | 21 | -17
O=C(CSc1ncccc1C(=O)O)Nc1ccc(Oc2ccccc2)cc1 | -3 | 2 | 20 | ·
O=C(Nc1cc(-c2ccc(Cl)cc2)[nH]n1)C1Cc2ccccc2C1 | -13 | -1 | 14 | -38
CC(O)(C(=O)Nc1ccc(S(=O)(=O)c2ccccc2)cc1)C(F)(F)F (stereo unspecified) | -5 | · | 38 | -69
C[C@H]1CN([C@@H](C)CO)C(=O)c2cccc(NC(=O)C3CCCCC3)c2O[C@H]1CN(C)S(=O)(=O)c1ccc(F)cc1 | -12 | 1 | 21 | 82*
Cc1cc(=O)oc2cc(OC(C)C(=O)NCC3CCCO3)ccc12 (stereo unspecified) | 0 | 1 | 24 | ·
Nc1nc(Cc2ccc(F)cc2F)no1 | 12 | 1 | 0 | -3
C[C@H]1CN([C@@H](C)CO)C(=O)c2cc(NC(=O)CCC(F)(F)F)ccc2O[C@@H]1CN(C)Cc1ccc2c(c1)OCO2 | 0 | 2 | -3 | ·
CCOc1ccc2nc(SCC(=O)Nc3cccc(C(F)(F)F)c3)sc2c1 | -16 | · | -1 | ·
Cc1ccc(S(=O)(=O)N(Cc2cc3cccc(C)c3[nH]c2=O)c2ccccc2)cc1 | 0 | -3 | 116* | ·
SMILES | MITF inh | PD-1 reverse act | NOMO-1 viab | Hedgehog inh
COC(=O)c1ccccc1NC(=O)COc1ccc(Br)cc1C(C)(C)C | 5 | -2 | 16 | ·
COC(=O)c1cc(NC(=O)CC2Sc3ccccc3NC2=O)cc(C(=O)OC)c1 (stereo unspecified) | 6 | · | 113* | ·
C[C@@H]1CN([C@H](C)CO)C(=O)c2cccc(NC(=O)Nc3ccc(C(F)(F)F)cc3)c2O[C@H]1CN(C)C(=O)Nc1ccccc1 | 12 | -2 | 93* | -14
C[C@H](CO)N1C[C@H](C)[C@@H](CN(C)Cc2ccc(C(=O)Nc3ccccc3N)cc2)Oc2c(NC(=O)Nc3ccc(F)cc3)cccc2C1=O | -19 | -1 | 125* | ·
COc1ccc([N+](=O)[O-])cc1NC(=O)COc1ccc(Cl)cc1Br | -12 | 1 | 22 | ·
O[C@]12CO[C@H](c3ccc4c(c3)OCO4)[C@H]1CO[C@@H]2c1ccc2c(c1)OCO2 | 1 | 2 | -8 | -8
CC(C)(C)C1CC=C2[C@H](C1)[C@@H](c1ccsc1)C(C#N)=C(N)C2(C#N)C#N (stereo partly specified) | 5 | 0 | 23 | 1
COc1ccc(NC(=O)CSc2nc3sc4c(c3c(=O)n2-c2ccccc2)CCC4)c([N+](=O)[O-])c1 | 1 | · | 20 | ·
C[C@@H]1CN([C@@H](C)CO)C(=O)c2cc(NS(=O)(=O)c3ccc(Cl)cc3)ccc2O[C@@H]1CN(C)Cc1ccc(Oc2ccccc2)cc1 | 35 | · | 114* | ·
CCC1=Nc2ccc(Br)cc2C(c2ccccc2)N1CC(=O)NN (stereo unspecified) | -43 | 0 | 15 | ·
COC(=O)COc1ccc(NC(=O)c2ccc(OC)c([N+](=O)[O-])c2)cc1 | 0 | -7 | 121* | ·
COc1ccc(C(=O)NC(c2ccc(OC)c(OC)c2)c2cc(Cl)c3cccnc3c2O)cc1 (stereo unspecified) | 60 | -13 | 122* | ·
C[C@H](CO)N1C[C@H](C)[C@H](CN(C)Cc2ccc(C(=O)Nc3ccccc3N)cc2)Oc2c(NS(=O)(=O)c3cccs3)cccc2C1=O | 6 | 1 | 88* | ·
CS(=O)(=O)c1sc(NC(=O)Nc2ccc(Cl)cc2)c2c1C=CCC2 | 47 | 0 | 122* | 106*
C[C@@H]1CN([C@H](C)CO)C(=O)Cc2cc(NC(=O)c3ccncc3)ccc2O[C@@H]1CN(C)Cc1ccc(Oc2ccccc2)cc1 | 4 | -3 | 25 | 73*
